Source: PubChem (The Scripps Research Institute Molecular Screening Center)
TCR-CD3 inh: blocks the human TCR-CD3 interaction; TAMRA-labeled TCR probe fluorescence, biochemical; inhibition, % at 9.4 µM; 360,000 compounds, 0.37% hits; AID 651800; in the data active = inhibition above about 19%;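 also: recombinant mutant TCR 2C K166C tagged with TAMRA read by polarization; 0% = receptor in buffer alone and 100% = receptor with positive control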
PAFAH1B2 inh: blocks human PAF acetylhydrolase 1b catalytic subunit 2; 340,000 compounds, 1.2% hits; inhibition, % at 3.39 µM; P68402; recombinant PAFAH1B2, FP-rhodamine activity probe, fluorescence polarization;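 active = inhibition above the mean of all tested compounds plus 3 SD, cut at about 24% in these data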;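 also: 0% = enzyme with DMSO and 100% = wells lacking PAFAH1B2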
Target sequence (P68402 whole entry, looked up): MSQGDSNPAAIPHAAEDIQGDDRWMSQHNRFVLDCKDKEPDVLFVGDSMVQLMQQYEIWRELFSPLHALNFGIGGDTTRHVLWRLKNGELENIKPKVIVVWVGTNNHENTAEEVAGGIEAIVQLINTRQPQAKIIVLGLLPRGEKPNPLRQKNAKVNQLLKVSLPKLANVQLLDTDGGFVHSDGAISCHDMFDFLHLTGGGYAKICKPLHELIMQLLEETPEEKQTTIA
pPAFAH inh: pPAFAH (human) enzyme inhibition. Q13093. recombinant pPAFAH, FP-rhodamine probe fluorescence polarization. inhibition, % at 3.39 µM. 330,000 compounds, 1.5% hits;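 active = inhibition above the mean inhibition across the screen plus 3 SD, cut at about 25% in these data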;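 also: inhibitors block binding of the rhodamine activity-based probe so polarization drops; 0% = enzyme with DMSO and 100% = wells lacking pPAFAH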
PAFAH2 FP inh: inhibitors of human PAFAH2; Q99487; recombinant PAFAH2, FP-rhodamine activity probe, fluorescence polarization; inhibition, % at 3.39 µM; 340,000 compounds, 0.99% hits; AID 492956;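 active = inhibition above the mean over all tested compounds plus 3 SD, cut at about 30% in these data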;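 also: inhibitors block probe labeling of enzyme so polarization drops; 0% = enzyme with DMSO and 100% = wells lacking PAFAH2 protein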
PAFAH1B3 inh: blocks human PAF acetylhydrolase 1B catalytic subunit 3. 340,000 compounds, 0.28% hits. AID 492972. inhibition, % at 3.39 µM. recombinant PAFAH1B3, FP-rhodamine probe, fluorescence polarization. Q15102;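 active = inhibition above the screen-wide average of all tested compounds plus 3 SD, cut at about 25% in these data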;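 also: 0% = enzyme with DMSO only and 100% = wells lacking PAFAH1B3 protein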
Target sequence (Q15102 whole entry, looked up): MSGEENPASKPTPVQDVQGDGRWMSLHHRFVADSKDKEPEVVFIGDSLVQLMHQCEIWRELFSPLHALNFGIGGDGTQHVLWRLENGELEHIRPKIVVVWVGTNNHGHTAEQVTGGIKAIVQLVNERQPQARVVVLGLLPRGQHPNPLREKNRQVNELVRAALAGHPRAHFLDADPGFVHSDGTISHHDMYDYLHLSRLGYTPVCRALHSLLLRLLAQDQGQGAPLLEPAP
PAFAH2 confirm: PAFAH2 (human) inhibition, confirmed; shares compounds with PAFAH2 FP inh; recombinant PAFAH2, FP-rhodamine activity probe, fluorescence polarization; inhibition, % at 3.39 µM; 2,300 compounds, 65% hits; AID 493030;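 active = mean inhibition over three repeats above a set limit taken from the earlier primary screen, cut at about 30% in these data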;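 also: inhibitor blocks binding of rhodamine activity probe so polarization falls; 0% = enzyme with DMSO and 100% = wells lacking PAFAH2 protein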
The depositor's hits bear a star; nt = not tested or not shown. Hits are enriched below; roughly 2.7% of the tested compounds scored in any of these assays.

SMILES	TCR-CD3 inh	PAFAH1B2 inh	pPAFAH inh	PAFAH2 FP inh	PAFAH1B3 inh	PAFAH2 confirm
CS(=O)(=O)Nc1ccc(Br)cc1C(=O)c1ccccc1	5	9	4	2	5	nt
COc1cc(/C=C/C(=O)OCC(=O)NCc2ccco2)ccc1OC(F)F	6	5	8	39*	7	28
Cc1nnc(N2C(=O)C(=O)/C(=C(\O)c3ccc4c(c3)CC(C)O4)C2c2ccccc2)s1 (stereo unspecified)	12	6	3	1	2	nt
Cc1ccc(S(=O)(=O)N(CC(=O)Nc2ccccc2C(=O)O)c2cccc(Cl)c2C)cc1	-7	10	-5	32*	-10	29
CNC(=O)COC(=O)c1ccc(OCC(=O)Nc2ccccc2OC)c(OC)c1	7	4	-7	3	6	nt
COc1cc(C(=O)OCC(=O)Nc2cc(C)on2)c([N+](=O)[O-])cc1OC	-2	0	1	37*	4	24
CC1=NN(C(=O)CSCc2ccccc2)C(O)(c2ccc(F)cc2)C1 (stereo unspecified)	9	-2	2	1	4	nt
CC(C)(C)n1nnnc1C(c1ccccc1OC(F)(F)F)N1CCN(C/C=C/c2ccccc2)CC1 (stereo unspecified)	-14	nt	nt	nt	nt	nt
CCN(C(=O)c1ccc2c(c1)OCO2)C12CC3CC(CC(C3)C1)C2	-4	11	7	40*	5	35*
CCOc1ccc(/C=C(/NC(=O)c2ccc(Cl)cc2)C(=O)O)cc1OCC	-7	4	0	-5	3	nt
COc1cc(N)c(Cl)cc1C(=O)OCC(=O)NC1CCCC1	-6	7	5	48*	8	34*
O=C(COC(=O)c1ccc2c(c1)OCO2)Nc1ccccc1Cl	5	6	1	58*	5	44*
O=C(COC(=O)c1c(F)cccc1Cl)NCC1CCCCC1	-4	3	13	60*	13	43*
COc1ccc(C(=O)OCC(=O)Nc2ccc(Cl)c(C(F)(F)F)c2)c(OC)c1OC	2	3	21	68*	-3	77*
C/C=C/C(=O)OCC(=O)Nc1ccc(SC(F)F)cc1	6	3	-1	56*	1	48*
Cc1cc(NCCCn2ccnc2)n2nc(-c3ccc(Cl)cc3)cc2n1	1	14	3	-7	-1	nt
COC(=O)CNC(=O)COC(=O)/C=C/c1ccccc1[N+](=O)[O-]	5	6	5	5	17	nt
CCc1ccc(/C=C(/C#N)C(N)=S)s1	0	-6	6	-2	-2	nt
O=C(COC(=O)C1=COCCO1)Nc1ccc([N+](=O)[O-])cc1C(F)(F)F	-4	4	6	32*	6	19
CC(=O)Nc1ccc(NC(=O)COC(=O)c2ccc(C)s2)cc1	3	1	6	0	7	nt
Cc1cccc(-c2cc3nc(-c4ccccc4)cc(=O)n3[nH]2)c1	0	13	14	41*	8	26
O[C@H]1C[C@H](c2ccccc2)N(Cc2cccs2)C[C@@H]1n1cc(C2CC2)nn1	7	nt	nt	nt	nt	nt
CCOC(=O)c1ccc(O)c(-n2cc3c(c2-c2ccccc2)c(=O)n(C)c(=O)n3C)c1	-2	nt	nt	nt	nt	nt
CCN(CC)C(=O)CSc1nc2c(sc(=S)n2-c2ccccc2OC)c(=O)n1-c1ccccc1	-3	1	8	38*	-2	9
S=C(Nc1ccc(Cl)c(Cl)c1)NC1CCCCC1	nt	1	0	-15	1	nt
SMILES	TCR-CD3 inh	PAFAH1B2 inh	pPAFAH inh	PAFAH2 FP inh	PAFAH1B3 inh	PAFAH2 confirm
COc1ccccc1NC(=O)COC(=O)/C=C/c1ccc(OC)c(OC)c1	-4	5	4	37*	8	22
COc1ccc(C(=O)OCC(=O)NC(C)CCc2ccccc2)cc1 (stereo unspecified)	12	7	8	75*	7	68*
Cc1ccc(N2CC(C(=O)Nc3nnc(SCC(N)=O)s3)CC2=O)cc1 (stereo unspecified)	-9	0	5	5	3	nt
COc1ccccc1NS(=O)(=O)c1ccc(O)c(C(N)=O)c1	2	-3	5	-5	9	nt
COc1ccccc1NS(=O)(=O)c1ccc(C(=O)Nc2ncccc2O)cc1	nt	6	3	55*	3	46*
O=[N+]([O-])c1ccc(O)c(/C=N/Nc2ccccc2Cl)c1	-1	3	16	74*	11	62*
C=CCOc1ccccc1CN1CCC(Oc2cc(C(=O)NC3CC3)ccc2OC)CC1	1	-8	nt	2	9	nt
Cc1ccc2ccccc2c1C(O)c1ncc(-c2cccc(F)c2)[nH]1 (stereo unspecified)	-4	nt	nt	nt	nt	nt
O=C(OCc1nnc(-c2ccccc2)o1)c1cccc(S(=O)(=O)N2CCOCC2)c1	-5	-2	4	57*	-6	40*
Cc1cnc(C(=O)OCC(=O)Nc2ccc(C)c(S(=O)(=O)N(C)C)c2)cn1	5	-1	-3	5	8	nt
O=C(OCC(=O)N1CCc2ccccc21)c1ccccc1F	0	6	11	57*	2	53*
Cc1ccsc1C(=O)OCC(=O)NC1CCCCC1C (stereo unspecified)	-2	10	24	86*	12	82*
Cc1cc(C)nc(/N=C2/NC(=O)CS2)n1	3	4	-2	3	3	nt
Cc1ccc(N=Nc2c(O)ccc3n[nH]nc23)cc1	-7	8	nt	30*	2	23
Cc1ccc(S(=O)(=O)N2CCOCC2)cc1C(=O)N1CC(C)OC(C)C1 (stereo unspecified)	-3	3	-2	-4	1	nt
CC(C)NC(=O)C1(C)CCN1CCC(=O)c1ccccc1 (stereo unspecified)	-4	nt	nt	nt	nt	nt
CC(=O)c1cccc(NC(=O)COC(=O)c2ccc3c(c2)OCCO3)c1	0	3	7	84*	8	71*
C=CCOc1ccc(/C=C/C(=O)OCC(=O)NCc2cccs2)cc1	3	-2	4	38*	-2	41*
Cc1cccc(/C=N/NC(=O)Cc2ccc(Cl)cc2)c1O	2	5	7	0	14	nt
O=C(COC(=O)c1cccnc1Cl)Nc1ccc2c(c1)OCCO2	11	-1	6	36*	9	30*
Cc1ccsc1C(=O)OCC(=O)NCc1ccc(Cl)cc1	8	-1	12	39*	4	40*
CCOC(=O)c1ccccc1NC(=O)C1CCCO1 (stereo unspecified)	5	-2	8	42*	3	1
C/C(=N\NC(=O)c1ccccn1)C12CC3CC(CC(C3)C1)C2	0	17	4	38*	1	21
O=[N+]([O-])c1ccc(O)c(C=Nc2ccc3c(c2)OCO3)c1	-5	0	1	3	14	nt
Cc1ccc(C)c(NC(=O)COc2coc(CN3CCc4ccccc43)cc2=O)c1	4	1	7	-1	6	nt
Cc1ccc(C(=O)OCC(=O)NC2CCCC2)cc1	-3	5	22	82*	0	76*
